These results are taken from PubChem BioAssay (NCI).

About 83,000 compounds went through this panel and 20% of them were active in at least one assay; those are over-represented in the sample as a whole.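 Plates (96-well) were seeded with cells, treated with compound at one concentration, and incubated for 48 hours before percent growth was determined.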 Unmarked numbers belong to inactive results. Activity calls are given as the source filed them. Rule for the calls: active = growth percent below 10; inactive = the rest.

Common to all, as to experiment: NCI-60 one-dose screen, 48 h (100 = growth as untreated, 0 = no growth, -100 = all killed)
What all share (details): 10 µM unless noted

For assay [1], the system named is HCT-15 colon.
Assay [2] has as its system HT29 colon.
For assay [3], the system named is SNB-75 CNS.
For assay [4], the system named is SNB-19 CNS.
The test system of assay [5] is U251 CNS.
Assay [6] concerns PC-3 prostate.
In assay [7] the test system is SK-MEL-5 melanoma.
The subject of assay [8] is UACC-62 melanoma.
For assay [9], the system named is LOX IMVI melanoma.
Assay [10] concerns SK-MEL-28 melanoma.
In assay [11] the test system is SK-MEL-2 melanoma.
The subject of assay [12] is EKVX NSCLC.
The subject of assay [13] is SN12C renal.
The subject of assay [14] is UO-31 renal.
In assay [15] the test system is TK-10 renal.
The subject of assay [16] is ACHN renal.
The subject of assay [17] is CAKI-1 renal.
In assay [18] the test system is A498 renal.
Assay [19] concerns CCRF-CEM leukemia.
Assay [20] has as its system MOLT-4 leukemia.

On to `CCN(CC)CCOc1ccc(C(=C(C)Cc2ccc(OC)cc2)c2ccc(OCCN(CC)CC)cc2)cc1`, for which the growth in assay [1] is 7.13% (active); in assay [2], -4.07% (active); in assay [3], 76.5%; in [4], 74.4%; in assay [5], 9.54% (active); in assay [6] it was 66.2%. For the same compound, the growth in [7] was 31.1%; in assay [8], -37.6% (active); in [9], -80.7% (active); in assay [10] it was -82% (active); in [11], 116%; in [12] it was 84%. Further, the growth in assay [13] is 86.1%; in assay [14] it was 68.3%; in [15] it was 111%; in assay [16], 46.7%; in assay [17], 69.8%; in [18] it was 85.7%. For the same compound, the results for the growth in [19] and in [20] were 3.83% (active) and 3.61% (active), respectively.
As to `Clc1cccc(/C=N/Nc2nc(N/N=C/c3cccc(Cl)c3)nc(N3CCCCC3)n2)c1`, the growth in assay [1] was 79.8%; in assay [2], 85.6%; in assay [3], 102%; in assay [4], 98.6%; in [5] it was 91.7%; in assay [6], 76%. The growth in assay [7] was 80.6%; in assay [8], 79.2%; in assay [9] it was 105%; in assay [10], 96.2%; in assay [11], 86.1%; in assay [12] it was 78.4%. The growth in assay [13] was 92.4%; in assay [14] it was 76.7%; in [15], 106%; in assay [16], 101%; in [17] it was 92.4%; in assay [18], 92.2%. The growth in assay [19] was 75%; in assay [20] it was 68.7%.
For `CCC(=C(c1ccc(OCCN2CCCCCC2)cc1)c1ccc(OCCN2CCCCCC2)cc1)c1ccc(Cl)cc1`, the growth was -58.9% (active) in assay [1]; -44.7% (active) in [2]; 62% in assay [3]; -21.3% (active) in assay [4]; -69.8% (active) in assay [5]; 27.7% in assay [6]. Also, the growth in assay [7] is 21.5%; in [8], -35.4% (active); in assay [9], -89.6% (active); in [10], -82% (active); in [11] it was -29.9% (active); in assay [12], 54.5%. Moreover, the growth in assay [13] was 48.3%; in assay [14] it was 13.6%; in assay [15], 114%; in assay [16] it was 26.2%; in [17] it was 44.3%; in assay [18], 84.4%. For the same compound, the growth in [19] is 3.5% (active); in assay [20], 4.03% (active).
`Cc1cc2nc(C(Cl)Cl)nc(-c3ccc(S(=O)(=O)N(C)C)cc3)n2n1`: the growth in assay [1] was 5.58% (active); in assay [2] it was 18%; in assay [3], 55.5%; in [4] it was 58.4%; in assay [5], 39.2%; in assay [6] it was 67.4%. For the same compound, the growth in assay [7] was 80.3%; in [8], 68.5%; in assay [9], 17.7%; in assay [10], 59.3%; in assay [11], 93%; in assay [12], 48.7%. Besides, the growth in [13] is 55%; in [14], 65.7%; in assay [15] it was 85%; in assay [16], 25.2%; in assay [17], 45%; in assay [18], 90.9%. In addition, the growth in [19] is 40.8%; in assay [20], 28.4%.
`NC1=NC2(CCCC2)N(c2ccc(S(=O)(=O)Nc3nccs3)cc2)C(N)=N1`: the growth in [1] is 100%; in [2] it was 109%; in assay [3], 112%; in assay [4], 100%; in assay [5] it was 104%; in assay [6], 102%. Moreover, the growth in [7] is 100%; in [8] it was 98.9%; in assay [9], 99%; in assay [10] it was 105%; in assay [11], 116%; in assay [12], 98.7%. Also, the growth was 102% in assay [13]; 83.6% in assay [14]; 104% in assay [15]; 103% in assay [16]; 93.6% in assay [17]; 120% in assay [18]. Moreover, the results for the growth in assay [19] and in [20] were 95.9% and 102%, respectively.
Consider `CN1CCN(c2ccc(Nc3nc(NCCNC(=O)c4ccc(F)cc4)c4sccc4n3)cc2)CC1`, for which the growth in [1] was 28.2%; in assay [2], 32%; in assay [3], 91.5%; in [4], 91.8%; in [5], 37%; in assay [6] it was 72.2%. Moreover, the growth in assay [7] was 25.2%; in assay [8], 33.8%; in [9] it was 8.7% (active); in assay [10], -8.89% (active); in [11] it was 104%; in assay [12] it was 92.7%. In addition, the growth was 84.2% in assay [13]; 65.5% in assay [14]; 128% in assay [15]; 67.8% in assay [16]; 57.9% in assay [17]; 125% in [18]. Further, the growth in assay [19] was 38.2%; in assay [20], 23.4%.
